Out of some 48,000 compounds screened, about 13,000 (27%) showed an effect of 50% or more. The list shows a part of the results.
What follows are compounds tested on Wolbachia pipientis (assay: Anti-Wolbachia Cell-Based Screen). Settings: 5 µM.
Assay type: functional
Set-up: scale not given: in the data most compounds retested in dose-response had high values

Structure (SMILES)	Percent Effect
CC(C)n1ccnc1C1CCN(C(=O)C2COc3ccccc3O2)CC1 (configuration not stated)	-5.747%
Oc1ccc(Br)c(CNc2cccc(-c3nnc[nH]3)c2)c1	-21.72%
COc1ccc(CC(=O)N2CC(=O)NCC(C)(C)C2)cc1	81.26%
O=C(CN1CCOC(Cn2cccn2)C1)Nc1ccncc1 (configuration not stated)	-3.889%
CCN1CCC(N2CCC(C(=O)N(C)C)CC2)CC1.O=C(O)C(F)(F)F.O=C(O)C(F)(F)F	104.7%
COC(=O)CCCC(=O)N(C)CC1Cc2ccccc2CN1C (configuration not stated)	-6.642%
COc1ccccc1Oc1ncccc1CNC(=O)C(C)CN (configuration not stated)	1.057%
Cc1nnc(C(C)N2CCN(Cc3ccc(C(F)(F)F)cc3)CC2)o1 (configuration not stated)	124.3%
CN1CCC2(CCN(CC3CC3)CC2)C1=O.O=C(O)C(F)(F)F	-0.5297%
Cc1cc(N2C[C@H](C3CC3)[C@@H](N)C2)nc(N2CCCCC2)n1	11.86%
CN1CCC2(CC1)CN(CC1CC1)CC21CCNC1=O.O=C(O)C(F)(F)F.O=C(O)C(F)(F)F (configuration not stated)	-40.68%
CC(C)OCc1ccc(CNC(=O)CC(F)(F)F)cc1	28.04%
Cc1csc(CNc2ccc(-c3nc(C4CC4)no3)cn2)n1	8.683%
Cc1cnn(C2CCCN(C(=O)Cc3ccc(C)s3)C2)c1 (configuration not stated)	107.6%
CCCN(Cc1nccn1C)C(=O)c1cnn[nH]1	-16.97%
Cc1nnc(N2CCC(CS(N)(=O)=O)CC2)c(C#N)c1C	-8.566%
CN1CCCN(C[C@@H]2CN(C(=O)CCC3CCCC3)C[C@@H]2CO)CC1	0.9084%
COC(=O)c1cccc(S(=O)(=O)NC(=O)c2ccccc2F)c1	8.807%
Cc1ccsc1C(=O)N1CC(C(=O)NCC2CC2)C2(CCOCC2)C1 (configuration not stated)	12.17%
Cc1nc(CN2CCC3(CCCN(Cc4cnn(C)c4)C3)C2=O)cs1.O=C(O)C(F)(F)F.O=C(O)C(F)(F)F (configuration not stated)	12.7%
O=c1cc(CN(CCO)C2CC2)nc2ccc(Cl)cn12	-6.925%
CN(C)c1ccc(CNc2cncc(-n3cccn3)n2)cc1	6.951%
NC(=O)N1C[C@@H]2CN(C(=O)c3ccco3)C[C@@H]2C1	-28.89%
CCS(=O)(=O)NCCNc1c(C#N)cnc2c(C)cc(F)cc12	-8.935%
CN(C)c1ccc(CCCNC(=O)NCC(O)c2cccs2)cc1 (configuration not stated)	15.76%
Cc1ccsc1C(=O)N1Cc2ccccc2C2(CCN(C)CC2)C1	0.4591%

Structure (SMILES)	Percent Effect
CNS(=O)(=O)c1cccc(C(C)NCc2ccc(F)c(F)c2)c1 (configuration not stated)	18.96%
CC1CCCCN1CCNC(=O)c1ccn(-c2ccc(F)cc2)n1 (configuration not stated)	4.653%
COCc1cccc(CNc2cnn(C(C)(C)C)c(=O)c2Cl)c1	-38.78%
O=S(=O)(c1ccccc1)N1C(CN2CCOCC2)[C@]2(O)CC[C@H]1CC2 (some centres not stated)	83.09%
CCS(=O)(=O)N1CCC2(CCN(C(=O)c3cccs3)CC2)CC1	97.57%
Cc1nn(CC(=O)N2CCN(Cc3cccnc3)CC2)c(C)c1Cl	2.693%
O=C(Cn1cc(Cl)cn1)N1CCNC1=O	95.03%
Cc1cc(CNC(=O)Nc2cccc(COCCOC(C)C)c2)no1	4.138%
CNC(=O)N1CCC2(CC1)CC[C@@]1(C(=O)NC)CN(S(C)(=O)=O)C[C@@H]21	99.51%
CCN(Cc1cccc(-c2ccncc2)c1)S(N)(=O)=O	-1.235%
COc1cc(N2CCC3(CC2)CN(S(C)(=O)=O)c2ccccc23)ncn1	110.7%
O=C(Nc1ccccn1)c1nc(N2CCCC2)ncc1Cl	-4.003%
Cc1cc(CN(CC(N)=O)CC(C)C)on1	-7.292%
CN(Cc1ccccc1)C1COC2(CCN(Cc3nccs3)CC2)C1.O=C(O)C(F)(F)F (configuration not stated)	20.92%
COc1ncccc1C(=O)N1C[C@@H]2COC[C@]2(CN(C)C)C1.O=C(O)C(F)(F)F.O=C(O)C(F)(F)F	-15.94%
Cn1ccc2c(-c3ccc(NCCO)nn3)ccnc21	2.598%
COc1ccc(C(=O)N2C[C@@H](C)[C@@](C)(O)C2)cc1N1CCOCC1	-1.788%
O=C(CCOc1cccc(Cl)c1)N1CCN(c2cnccn2)CC1	103.8%
CCn1ccnc1CN1CCN(CC(O)Cn2cccn2)CC1 (configuration not stated)	-2.692%
CN(C)S(=O)(=O)c1ccc(-c2nc(C#N)c(NC(C)(C)C)o2)o1.Cl	93%
COCC(=O)N1CCCC1c1cc(N2CCN(C(C)=O)CC2)cc(C)n1 (configuration not stated)	110.9%
CCN1CCCC1CN(CCN(C)C)S(=O)(=O)c1cccc(C#N)c1 (configuration not stated)	-13.07%
CC(=O)N1CCCC(c2ccnc(Nc3cnccn3)n2)C1 (configuration not stated)	113.3%
COCCN(CCOC)C(=O)c1cccc(Cn2nc(C)cc2C)c1	-2.572%
CCCN1CCC(NC(=O)c2csc(C)c2C)CC1	2.027%
COCCN1CCc2ncnc(N(C)C)c2CC1	110.9%

Structure (SMILES)	Percent Effect
CC(CN1CCCC1=O)NC(=O)c1cc(-c2cccc(Cl)c2)no1 (configuration not stated)	-44.82%
CC(C)(C)N1CC(C(=O)NCc2cn3cccnc3n2)CC1=O (configuration not stated)	-9.989%
N#Cc1cccc(CN2Cc3nccn3CC(COCC3CC3)C2)c1.O=C(O)C(F)(F)F (configuration not stated)	104.1%
CN(C)CCN1CC2(CCN(C(=O)c3cnccn3)CC2)OC1=O	-7.77%
CN1CCOC(CNCc2nc(-c3cccnc3)no2)C1 (configuration not stated)	17.39%
CCc1nnc2n1CCN(C(=O)c1ccc3[nH]cnc3c1)C2	-15.67%
CO[C@@H]1CCN(c2nnc(C)s2)C[C@@H]1Cc1ccccc1.O=C(O)C(F)(F)F	97%
N#CC1(C(=O)N2C[C@H]3CC[C@@H]2CN(Cc2ccncc2)C3)CCOCC1	-3.393%
Cc1nc(N2CCCC2)nc2c1CCN(C(=O)C1CCCC1)CC2	4.07%
CN(C)c1ccc(CC2COCCN(Cc3nccn3C)C2)nn1 (configuration not stated)	107.3%
COC[C@H]1CCC[C@]12CN(CCc1ccccc1)CCO2.O=C(O)C(F)(F)F	30.11%
Cc1nn(C)c(C)c1CN(C)C(=O)c1cccc(CCC(C)(C)O)c1	-10.94%
COCCCNC(=O)Nc1ccc(OCc2noc(C3CC3)n2)cc1	4.086%
CC(C)(C)c1cn(C2CCN(C(=O)c3cncnc3)CC2)nn1	8.941%
CCNC(=O)C1CCN(c2nccc(C3CCCC3)n2)C1 (configuration not stated)	-5.882%
Cc1ccc(C)c(NC(=O)C(C)N2CCCN(c3nccs3)CC2)c1 (configuration not stated)	18.26%
CS(=O)(=O)c1ccc(-c2nc(C(=O)N3CCCC3)n3ccccc23)cc1	91.51%
NC(=O)c1cnc(NC2CCN(c3ccccc3)CC2)c(Cl)c1	-3.801%
COc1cc(C(=O)O)ccc1OCC(=O)NCCc1ccccc1	92.84%
Cc1ccc(C(N)c2cccc(S(C)(=O)=O)c2)cc1 (configuration not stated)	1.85%
COc1ccc(CN2C[C@@H]3CN(Cc4cccnc4)CCO[C@@H]3C2)cc1.O=C(O)C(F)(F)F.O=C(O)C(F)(F)F.O=C(O)C(F)(F)F	13.72%
COc1cccc(-n2cc(-c3ccnc(NC(CO)C(C)C)n3)cn2)c1 (configuration not stated)	8.395%
COCCN1C[C@@H]2CN(Cc3ccsc3)CCC[C@]2(C(=O)O)C1.O=C(O)C(F)(F)F.O=C(O)C(F)(F)F	4.755%
CNC(=O)c1ccc(C(=O)N2CCCC(n3nc(C)cc3C)C2)cn1 (configuration not stated)	97.01%
O=C(C1CCOc2ccccc21)N1CCOc2ccc(F)cc21 (configuration not stated)	2.761%
FC(F)(F)c1ccnc(N2CCCN(C3CCOCC3)CC2)c1	-6.382%

Structure (SMILES)	Percent Effect
Cc1cnn(CCNCc2nc(Cc3ccccc3)no2)c1	-7.265%
CSc1ncccc1C(=O)NC(C)c1cccc(N2CCOC2=O)c1 (configuration not stated)	5.443%
Cc1oc(-c2cccs2)nc1C(=O)N1CCCC1Cn1cccn1 (configuration not stated)	103.5%
CN(CC1(O)CCCN(Cc2cccc(F)c2F)C1=O)C1CCCCC1 (configuration not stated)	6.301%
CCOCCCNC(=O)c1cccn1Cc1cccnc1	-15.39%
CCn1cc(CN2CCCN(C(=O)c3ccc(C)nc3)CC2)cn1	109.5%
CC(C)c1noc(CN2CCC3(CCCO3)CCC2=O)n1 (configuration not stated)	-7.858%
O=C(CS(=O)(=O)c1ncccc1Cl)NC1CCCc2ccccc21 (configuration not stated)	0.01745%
CCC(=O)NC(Cc1cc(N(C)C)nc(C2CC2)n1)c1ccccc1 (configuration not stated)	105%
CN(C)C(=O)N1CC(C(=O)NCC2CC2)C2(CCOCC2)C1 (configuration not stated)	105.7%
COC(=O)CCCN(C)C(c1cccnc1)c1ccc(F)cc1F (configuration not stated)	-20.53%
Cl.O=C(C1CC1)N1CCC2(CC1)CNc1ccc(F)cc12	-2.948%
O=C(c1cnc2[nH]c(=O)[nH]c(=O)c2c1)N1CCCC1C1CCCCC1 (configuration not stated)	5.907%
O=C(CN1CC(n2cccn2)C1)NCCCN1CCCC1=O	95.99%
O=C1CC[C@H](C(=O)N(CCc2ccccc2)C2CCOC2)N1 (some centres not stated)	-17.91%
Cc1nn(C)c(C)c1CC(=O)N1CCCC(n2cccn2)C1 (configuration not stated)	-0.59%
O=C(NCc1cccs1)C1CCN(c2cc(-n3ccnc3)ncn2)CC1	-1.807%
CCc1nnc(N2C[C@@H](NC(C)=O)[C@H](c3ccc(C)o3)C2)s1	0.4936%
O=C(O)CCc1cc2n(n1)CCCN(C(=O)c1ccc3cc[nH]c3c1)C2	-27.67%
CC(NCc1ccc(F)cc1)c1ccc2[nH]c(=O)[nH]c2c1 (configuration not stated)	94.79%
CCc1nc(C)c(C(=O)N2CCCN(Cc3cnn(C)c3)CC2)s1	-6.859%
Cc1cc(C)n(Cc2cc(C(=O)N[C@H]3CCCCNC3=O)n[nH]2)n1	1.384%
CCc1n[nH]c(C2CN(C(=O)c3ccc4c(c3)COC4)CCO2)n1 (configuration not stated)	136%
COc1ccccc1CCNC(=O)N1CCCC(c2nncn2C)C1 (configuration not stated)	0.4535%
